# Results: paper PMC7862700, “An all-to-all approach to the identification of sequence-specific readers for epigenetic DNA modifications on cytosine”
# Key:
# Experiment in all cases: DAPPL (digital affinity profiling via proximity ligation, sequencing); 10 mM Tris-HCl pH 7.5, 50 mM NaCl, 1 mM DTT, 4% glycerol, room temperature, 30 min; GST-TFs on glutathione beads, 16-mer random dsDNA library, 0.1% formaldehyde crosslink after washing; high values mean tight binding
# [1] = target: T1, FEV (Homo sapiens, UniProt Q99581 1-238); conditions: protein: recombinant; tags: N-terminal GST; dsDNA, one strand shown
# T1 sequence: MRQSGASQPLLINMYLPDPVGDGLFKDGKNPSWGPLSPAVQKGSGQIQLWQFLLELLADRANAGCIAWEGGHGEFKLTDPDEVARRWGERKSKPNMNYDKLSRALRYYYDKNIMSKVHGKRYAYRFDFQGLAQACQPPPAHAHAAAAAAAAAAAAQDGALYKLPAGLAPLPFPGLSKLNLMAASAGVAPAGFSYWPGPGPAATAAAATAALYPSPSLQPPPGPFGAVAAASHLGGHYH
# Outline: (§1)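 Yeast served to express human transcription factors as GST fusions, which were then captured on glutathione beads and labelled with DNA barcodes. Pooled with a tag-only sample, they were incubated with 200 nmole of a 16-mer random double-stranded DNA library for 30 min at room temperature in Tris/NaCl/DTT/glycerol buffer, washed, crosslinked with 0.1% formaldehyde, ligated by proximity, amplified by PCR and sequenced. Dividing each hexamer's read frequency for a factor by its frequency for the tag-only sample gives the binding signal.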
# [2] = target: ETV5 (Homo sapiens, UniProt P41161 1-510); conditions: protein: recombinant; tags: N-terminal GST; dsDNA, one strand shown
# Chain of ETV5 (P41161 whole entry): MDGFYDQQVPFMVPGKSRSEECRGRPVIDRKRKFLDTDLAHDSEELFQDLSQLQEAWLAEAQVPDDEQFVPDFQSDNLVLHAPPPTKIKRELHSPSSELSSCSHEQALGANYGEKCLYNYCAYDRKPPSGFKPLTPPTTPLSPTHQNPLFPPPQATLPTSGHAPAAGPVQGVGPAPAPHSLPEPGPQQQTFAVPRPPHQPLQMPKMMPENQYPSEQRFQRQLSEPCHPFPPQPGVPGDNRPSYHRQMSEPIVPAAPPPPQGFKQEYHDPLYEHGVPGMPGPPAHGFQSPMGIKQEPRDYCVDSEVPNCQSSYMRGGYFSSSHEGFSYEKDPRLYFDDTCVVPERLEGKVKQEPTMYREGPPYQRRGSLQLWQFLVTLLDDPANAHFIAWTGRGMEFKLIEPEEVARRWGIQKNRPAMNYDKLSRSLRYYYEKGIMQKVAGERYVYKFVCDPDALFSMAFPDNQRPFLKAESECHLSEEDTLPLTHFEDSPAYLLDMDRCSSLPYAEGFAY
# Outline: as §1
# [3] = target: HSF1 (Homo sapiens, UniProt Q00613 1-529); conditions: protein: recombinant; tags: N-terminal GST; chain copies: 3; dsDNA, one strand shown
# Chain of HSF1 (Q00613 whole entry): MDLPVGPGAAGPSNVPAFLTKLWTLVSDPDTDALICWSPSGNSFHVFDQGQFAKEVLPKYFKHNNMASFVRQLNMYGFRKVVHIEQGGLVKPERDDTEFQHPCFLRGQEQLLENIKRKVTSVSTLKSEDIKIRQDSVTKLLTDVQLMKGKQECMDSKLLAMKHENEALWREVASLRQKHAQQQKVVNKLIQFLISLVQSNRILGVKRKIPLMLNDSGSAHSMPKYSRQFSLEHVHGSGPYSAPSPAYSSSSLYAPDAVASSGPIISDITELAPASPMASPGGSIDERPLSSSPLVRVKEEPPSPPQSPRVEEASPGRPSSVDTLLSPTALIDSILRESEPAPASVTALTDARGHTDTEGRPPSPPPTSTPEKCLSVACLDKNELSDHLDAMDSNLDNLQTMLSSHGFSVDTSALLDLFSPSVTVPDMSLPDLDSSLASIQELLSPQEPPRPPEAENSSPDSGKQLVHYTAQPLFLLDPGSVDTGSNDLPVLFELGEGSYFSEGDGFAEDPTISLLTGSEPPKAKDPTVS
# Outline: as §1
# [4] = target: T2, SPIC (Homo sapiens, UniProt Q8N5J4 1-248); conditions: protein: recombinant; tags: N-terminal GST; dsDNA, one strand shown
# T2 sequence: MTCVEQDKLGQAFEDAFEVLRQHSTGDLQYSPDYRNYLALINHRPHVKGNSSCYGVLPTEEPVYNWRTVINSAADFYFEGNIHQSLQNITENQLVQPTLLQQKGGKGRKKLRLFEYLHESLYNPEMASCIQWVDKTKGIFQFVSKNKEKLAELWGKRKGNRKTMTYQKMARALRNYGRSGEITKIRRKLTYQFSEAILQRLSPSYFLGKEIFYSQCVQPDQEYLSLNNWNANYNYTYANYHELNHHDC
# Outline: as §1
# [5] = target: ELF4 (Homo sapiens, UniProt Q99607 1-663); conditions: protein: recombinant; tags: N-terminal GST; dsDNA, one strand shown
# Chain of ELF4 (Q99607 whole entry): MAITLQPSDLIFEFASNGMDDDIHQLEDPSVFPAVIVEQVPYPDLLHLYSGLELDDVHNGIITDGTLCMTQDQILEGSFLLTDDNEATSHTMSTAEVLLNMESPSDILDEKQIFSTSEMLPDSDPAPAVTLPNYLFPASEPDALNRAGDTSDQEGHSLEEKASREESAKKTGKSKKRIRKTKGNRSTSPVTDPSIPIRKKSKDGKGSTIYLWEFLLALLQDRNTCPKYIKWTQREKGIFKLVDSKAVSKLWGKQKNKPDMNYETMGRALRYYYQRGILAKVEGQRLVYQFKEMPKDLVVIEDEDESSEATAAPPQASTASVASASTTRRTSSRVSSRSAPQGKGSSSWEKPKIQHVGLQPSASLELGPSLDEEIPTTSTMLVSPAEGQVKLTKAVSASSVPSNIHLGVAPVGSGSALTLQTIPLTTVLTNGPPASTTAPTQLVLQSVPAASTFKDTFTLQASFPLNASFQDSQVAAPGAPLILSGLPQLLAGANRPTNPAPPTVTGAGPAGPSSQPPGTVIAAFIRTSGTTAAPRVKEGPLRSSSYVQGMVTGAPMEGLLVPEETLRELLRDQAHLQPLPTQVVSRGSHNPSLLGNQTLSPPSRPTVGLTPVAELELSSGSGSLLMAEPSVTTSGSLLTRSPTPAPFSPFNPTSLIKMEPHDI
# Outline: as §1
# [6] = target: T3, ELK4 (Homo sapiens, UniProt P28324-2 1-405); conditions: protein: recombinant; tags: N-terminal GST; dsDNA, one strand shown
# T3 sequence: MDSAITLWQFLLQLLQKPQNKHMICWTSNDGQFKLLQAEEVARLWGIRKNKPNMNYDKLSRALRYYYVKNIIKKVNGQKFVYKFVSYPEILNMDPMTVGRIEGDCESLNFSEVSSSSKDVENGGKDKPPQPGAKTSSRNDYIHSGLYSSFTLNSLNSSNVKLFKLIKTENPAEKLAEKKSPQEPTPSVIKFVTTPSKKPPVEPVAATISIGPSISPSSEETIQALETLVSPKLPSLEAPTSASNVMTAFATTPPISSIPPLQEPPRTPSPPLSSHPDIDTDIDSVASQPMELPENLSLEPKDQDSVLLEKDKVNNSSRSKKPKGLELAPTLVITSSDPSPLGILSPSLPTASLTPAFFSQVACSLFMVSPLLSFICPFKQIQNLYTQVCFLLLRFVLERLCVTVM
# Outline: as §1
# [7] = target: T4, ETV2 (Homo sapiens, UniProt O00321 1-342); conditions: protein: recombinant; tags: N-terminal GST; dsDNA, one strand shown
# T4 sequence: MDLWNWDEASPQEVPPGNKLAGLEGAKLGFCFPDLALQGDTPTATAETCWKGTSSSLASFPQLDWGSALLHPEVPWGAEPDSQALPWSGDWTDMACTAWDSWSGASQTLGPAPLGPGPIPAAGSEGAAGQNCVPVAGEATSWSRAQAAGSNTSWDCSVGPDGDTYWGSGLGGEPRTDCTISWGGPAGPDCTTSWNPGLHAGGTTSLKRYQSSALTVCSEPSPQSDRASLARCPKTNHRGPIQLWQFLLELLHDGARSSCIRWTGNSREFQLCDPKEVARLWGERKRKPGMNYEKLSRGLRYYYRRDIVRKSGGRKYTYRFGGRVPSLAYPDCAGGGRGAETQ
# Outline: as §1
# [8] = target: T5, ELF3 (Homo sapiens, UniProt P78545 1-371); conditions: protein: recombinant; tags: N-terminal GST; dsDNA, one strand shown
# T5 sequence: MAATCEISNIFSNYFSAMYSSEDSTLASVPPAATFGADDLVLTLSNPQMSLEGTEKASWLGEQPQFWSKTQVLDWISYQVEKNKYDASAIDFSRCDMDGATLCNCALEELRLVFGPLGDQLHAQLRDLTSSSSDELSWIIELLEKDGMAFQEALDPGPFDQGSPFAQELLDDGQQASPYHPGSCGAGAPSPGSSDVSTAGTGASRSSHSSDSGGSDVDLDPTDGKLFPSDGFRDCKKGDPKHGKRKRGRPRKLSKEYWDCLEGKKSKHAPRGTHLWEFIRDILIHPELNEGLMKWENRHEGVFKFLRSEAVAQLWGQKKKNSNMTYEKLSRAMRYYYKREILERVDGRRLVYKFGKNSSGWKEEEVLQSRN
# Outline: as §1
# [9] = target: CRX (Homo sapiens, UniProt O43186 1-299); conditions: protein: recombinant; tags: N-terminal GST; dsDNA, one strand shown
# Chain of CRX (O43186 whole entry): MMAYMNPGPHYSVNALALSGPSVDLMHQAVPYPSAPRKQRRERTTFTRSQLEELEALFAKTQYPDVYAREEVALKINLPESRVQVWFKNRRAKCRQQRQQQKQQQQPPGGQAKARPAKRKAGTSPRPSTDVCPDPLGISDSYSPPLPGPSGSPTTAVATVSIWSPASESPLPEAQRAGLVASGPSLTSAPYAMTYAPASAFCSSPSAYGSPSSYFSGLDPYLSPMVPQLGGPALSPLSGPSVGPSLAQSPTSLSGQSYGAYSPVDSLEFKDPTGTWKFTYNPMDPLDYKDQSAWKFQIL
# Outline: as §1
# [10] = target: ETV1 (Homo sapiens, UniProt P50549 1-477); conditions: protein: recombinant; tags: N-terminal GST; dsDNA, one strand shown
# Chain of ETV1 (P50549 whole entry): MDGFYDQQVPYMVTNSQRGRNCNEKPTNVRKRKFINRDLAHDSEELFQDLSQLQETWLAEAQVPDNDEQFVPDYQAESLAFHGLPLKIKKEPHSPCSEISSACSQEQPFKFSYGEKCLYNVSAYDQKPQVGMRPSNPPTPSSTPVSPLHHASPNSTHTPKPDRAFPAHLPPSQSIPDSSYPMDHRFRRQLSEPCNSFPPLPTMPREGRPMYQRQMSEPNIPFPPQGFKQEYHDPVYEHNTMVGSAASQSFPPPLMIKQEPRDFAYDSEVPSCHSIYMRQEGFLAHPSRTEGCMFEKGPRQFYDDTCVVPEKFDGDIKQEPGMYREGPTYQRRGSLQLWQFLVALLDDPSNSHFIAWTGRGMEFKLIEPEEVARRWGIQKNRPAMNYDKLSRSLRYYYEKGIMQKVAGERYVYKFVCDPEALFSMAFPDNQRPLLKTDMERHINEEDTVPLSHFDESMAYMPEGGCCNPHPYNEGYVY
# Outline: as §1
# [11] = target: T6, ERF (Homo sapiens, UniProt P50548 1-548); conditions: protein: recombinant; tags: N-terminal GST; dsDNA, one strand shown
# T6 sequence: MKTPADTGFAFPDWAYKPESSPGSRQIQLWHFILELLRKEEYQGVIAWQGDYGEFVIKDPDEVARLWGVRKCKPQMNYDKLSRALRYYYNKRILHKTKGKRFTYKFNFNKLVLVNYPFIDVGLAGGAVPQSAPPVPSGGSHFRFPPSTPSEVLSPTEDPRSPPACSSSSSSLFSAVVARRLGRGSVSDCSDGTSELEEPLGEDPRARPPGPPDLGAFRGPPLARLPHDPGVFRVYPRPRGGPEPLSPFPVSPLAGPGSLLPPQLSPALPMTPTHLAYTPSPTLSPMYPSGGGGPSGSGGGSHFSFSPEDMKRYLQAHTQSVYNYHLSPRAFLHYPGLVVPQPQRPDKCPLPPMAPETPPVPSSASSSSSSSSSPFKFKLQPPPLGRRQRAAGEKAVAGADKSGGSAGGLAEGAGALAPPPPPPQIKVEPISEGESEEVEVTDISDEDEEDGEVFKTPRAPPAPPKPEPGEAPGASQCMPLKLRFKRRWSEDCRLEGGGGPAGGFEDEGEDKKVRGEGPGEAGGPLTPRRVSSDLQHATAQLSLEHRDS
# Outline: as §1
# [12] = target: T7, ETV3L (Homo sapiens, UniProt Q6ZN32 1-361); conditions: protein: recombinant; tags: N-terminal GST; dsDNA, one strand shown
# T7 sequence: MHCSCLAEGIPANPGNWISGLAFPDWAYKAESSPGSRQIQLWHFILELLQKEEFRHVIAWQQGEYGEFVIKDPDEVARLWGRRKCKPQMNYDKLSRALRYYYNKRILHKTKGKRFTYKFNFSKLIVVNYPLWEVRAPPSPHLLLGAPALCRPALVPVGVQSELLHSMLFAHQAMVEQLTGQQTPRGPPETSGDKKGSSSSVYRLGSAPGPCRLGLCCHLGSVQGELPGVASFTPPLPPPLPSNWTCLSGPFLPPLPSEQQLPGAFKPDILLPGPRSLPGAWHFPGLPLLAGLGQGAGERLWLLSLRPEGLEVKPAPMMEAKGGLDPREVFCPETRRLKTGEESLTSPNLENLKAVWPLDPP
# Outline: as §1
# [13] = target: T8, ETS2 (Homo sapiens, UniProt P15036 1-469); conditions: protein: recombinant; tags: N-terminal GST; dsDNA, one strand shown
# T8 sequence: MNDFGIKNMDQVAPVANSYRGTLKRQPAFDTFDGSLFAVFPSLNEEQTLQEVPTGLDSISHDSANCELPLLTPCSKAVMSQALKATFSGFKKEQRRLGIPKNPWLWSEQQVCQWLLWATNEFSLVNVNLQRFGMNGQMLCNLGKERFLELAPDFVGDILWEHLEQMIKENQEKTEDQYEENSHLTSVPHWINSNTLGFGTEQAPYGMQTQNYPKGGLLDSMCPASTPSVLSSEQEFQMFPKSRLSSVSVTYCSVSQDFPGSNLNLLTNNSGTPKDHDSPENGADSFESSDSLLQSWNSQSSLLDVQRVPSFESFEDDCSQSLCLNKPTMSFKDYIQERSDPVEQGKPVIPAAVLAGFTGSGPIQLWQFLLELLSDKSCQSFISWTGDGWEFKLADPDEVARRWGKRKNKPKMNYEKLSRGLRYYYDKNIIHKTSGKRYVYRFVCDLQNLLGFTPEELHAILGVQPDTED
# Outline: as §1
# [14] = target: T9, SPDEF (Homo sapiens, UniProt O95238 1-335); conditions: protein: recombinant; tags: N-terminal GST; dsDNA, one strand shown
# T9 sequence: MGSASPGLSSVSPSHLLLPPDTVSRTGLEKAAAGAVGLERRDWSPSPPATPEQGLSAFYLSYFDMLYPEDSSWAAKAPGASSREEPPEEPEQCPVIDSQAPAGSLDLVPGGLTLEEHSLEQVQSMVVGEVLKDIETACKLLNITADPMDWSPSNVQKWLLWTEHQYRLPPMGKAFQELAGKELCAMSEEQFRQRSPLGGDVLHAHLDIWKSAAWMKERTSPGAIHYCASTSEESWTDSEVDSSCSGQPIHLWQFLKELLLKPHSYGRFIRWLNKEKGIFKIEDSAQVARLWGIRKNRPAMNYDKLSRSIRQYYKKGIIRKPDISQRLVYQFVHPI
# Outline: as §1
# [15] = target: T10, ETV7 (Homo sapiens, UniProt Q9Y603 1-341); conditions: protein: recombinant; tags: N-terminal GST; dsDNA, one strand shown
# T10 sequence: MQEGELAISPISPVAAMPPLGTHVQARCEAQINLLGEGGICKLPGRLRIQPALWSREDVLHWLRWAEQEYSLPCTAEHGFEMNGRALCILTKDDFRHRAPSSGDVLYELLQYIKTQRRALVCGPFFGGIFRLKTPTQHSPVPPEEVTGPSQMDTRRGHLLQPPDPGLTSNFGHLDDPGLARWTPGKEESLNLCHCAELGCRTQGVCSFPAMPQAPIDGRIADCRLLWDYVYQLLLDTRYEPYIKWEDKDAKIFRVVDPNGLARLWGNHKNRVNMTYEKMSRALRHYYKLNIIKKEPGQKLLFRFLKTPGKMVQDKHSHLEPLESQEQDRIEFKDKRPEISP
# Outline: as §1
# [16] = target: T11, ELF5 (Homo sapiens, UniProt Q9UKW6-2 1-255); conditions: protein: recombinant; tags: N-terminal GST; dsDNA, one strand shown
# T11 sequence: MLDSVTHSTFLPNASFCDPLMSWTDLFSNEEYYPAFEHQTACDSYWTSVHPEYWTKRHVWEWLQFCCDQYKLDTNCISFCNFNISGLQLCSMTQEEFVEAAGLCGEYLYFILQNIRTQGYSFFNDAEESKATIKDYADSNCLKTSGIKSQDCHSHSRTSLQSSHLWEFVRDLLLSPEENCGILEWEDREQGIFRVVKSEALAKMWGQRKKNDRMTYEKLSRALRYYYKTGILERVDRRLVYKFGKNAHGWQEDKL
# Outline: as §1
# [17] = target: T12, ETV3 (Homo sapiens, UniProt P41162-2 1-143); conditions: protein: recombinant; tags: N-terminal GST; dsDNA, one strand shown
# T12 sequence: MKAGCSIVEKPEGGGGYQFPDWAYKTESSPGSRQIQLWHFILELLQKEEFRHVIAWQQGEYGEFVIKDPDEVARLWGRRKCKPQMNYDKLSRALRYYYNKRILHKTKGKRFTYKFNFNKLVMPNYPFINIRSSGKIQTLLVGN
# Outline: as §1
# [18] = target: ETV6 (Homo sapiens, UniProt P41212 1-452); conditions: protein: recombinant; tags: N-terminal GST; dsDNA, one strand shown
# Chain of ETV6 (P41212 whole entry): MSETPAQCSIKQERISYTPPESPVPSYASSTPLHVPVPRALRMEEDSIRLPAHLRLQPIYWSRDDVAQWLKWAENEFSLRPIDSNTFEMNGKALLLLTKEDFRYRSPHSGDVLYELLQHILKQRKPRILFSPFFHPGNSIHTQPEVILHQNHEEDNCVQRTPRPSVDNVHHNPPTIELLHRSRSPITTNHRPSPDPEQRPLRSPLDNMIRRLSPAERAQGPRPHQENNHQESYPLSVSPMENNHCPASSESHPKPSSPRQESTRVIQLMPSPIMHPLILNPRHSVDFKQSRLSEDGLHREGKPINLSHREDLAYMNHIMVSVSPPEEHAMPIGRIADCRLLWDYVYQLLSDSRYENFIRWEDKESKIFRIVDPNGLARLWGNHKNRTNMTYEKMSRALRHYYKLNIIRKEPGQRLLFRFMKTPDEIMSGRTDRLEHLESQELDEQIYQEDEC
# Outline: as §1
sequence,measurement,setting,value
TAATTA,binding signal,[1],"1.22 fold enrichment (6-mer frequency, TF over GST control)"
same,binding signal,[2],"1.31 fold enrichment (6-mer frequency, TF over GST control)"
same,binding signal,[3],"1.81 fold enrichment (6-mer frequency, TF over GST control)"
same,binding signal,[4],"1.4 fold enrichment (6-mer frequency, TF over GST control)"
same,binding signal,[5],"1.23 fold enrichment (6-mer frequency, TF over GST control)"
same,binding signal,[6],"1.17 fold enrichment (6-mer frequency, TF over GST control)"
same,binding signal,[7],"1.35 fold enrichment (6-mer frequency, TF over GST control)"
same,binding signal,[8],"1.3 fold enrichment (6-mer frequency, TF over GST control)"
same,binding signal,[9],"2.74 fold enrichment (6-mer frequency, TF over GST control)"
same,binding signal,[10],"1.33 fold enrichment (6-mer frequency, TF over GST control)"
same,binding signal,[11],"1.24 fold enrichment (6-mer frequency, TF over GST control)"
same,binding signal,[12],"1.23 fold enrichment (6-mer frequency, TF over GST control)"
same,binding signal,[13],"1.34 fold enrichment (6-mer frequency, TF over GST control)"
same,binding signal,[14],"1.24 fold enrichment (6-mer frequency, TF over GST control)"
same,binding signal,[15],"1.35 fold enrichment (6-mer frequency, TF over GST control)"
same,binding signal,[16],"1.2 fold enrichment (6-mer frequency, TF over GST control)"
same,binding signal,[17],"1.19 fold enrichment (6-mer frequency, TF over GST control)"
same,binding signal,[18],"1.36 fold enrichment (6-mer frequency, TF over GST control)"
